Test results: PubChem BioAssay AID1626 (SRMLSC, 2009)
Among all 220,000 compounds or so, about 2,000 (0.91%) were called active. About 2% were inconclusive and are not listed. Cut-off read from the data, not from the text of the source: inconclusive = inhibition above about 80% without an active follow-up result; inactive = below that; test concentration not stated here. Not all results are given here. Entries with a potency or affinity are not part of this list.

Assay: M. tuberculosis H37Rv growth inhibitors, H37Rv strain (AID 1626);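 note: bacteria incubated seven days before Alamar blue readout; 0% = bacteria only wells and 100% = bacteria with antibiotic wells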
Details: hits give high values, concentration not given here

Row | Structure (SMILES) | inhibition
1 | Nc1nc2ccccc2n1C(=O)c1ccco1 | 2.98% (inactive)
2 | Cn1c(CNC(=O)c2ccc(F)cc2)nc2ccccc21 | -0.81% (inactive)
3 | Nc1nc2ccccc2n1C(=O)CCc1ccccc1 | 0.09% (inactive)
4 | Cc1ccc(S(=O)(=O)/N=C(\c2ccc(F)cc2)n2c(C)nc3ccccc32)cc1 | 4.23% (inactive)
5 | O=C(COc1ccc2ccccc2c1)N1c2ccccc2Sc2ccccc21 | 2.2% (inactive)
6 | CN(Cc1ccccc1)S(=O)(=O)c1ccc(NS(C)(=O)=O)cc1 | -4.2% (inactive)
7 | CC(=O)Nc1cc(Br)ccc1O | 3.76% (inactive)
8 | CN(Cc1ccccc1)C(=O)c1cc2ccccc2o1 | 6.83% (inactive)
9 | CCOc1cc(C(=O)Nc2ccc(F)cc2)cc(Br)c1OC | 9.07% (inactive)
10 | CCN(CC)c1ccc(/C=N/OCC(=O)N2CCCc3ccccc32)cc1 | 1.23% (inactive)
11 | CNc1c([N+](=O)[O-])cnn1-c1ccccc1Cl | 4.21% (inactive)
12 | Cc1ccccc1-c1cnn(-c2cccc([N+](=O)[O-])c2)c1N | 5.3% (inactive)
13 | O=C(CSc1nnc(NC(=O)Cc2ccccc2)s1)NCc1ccco1 | -1.92% (inactive)
14 | O=C(O)c1sccc1S(=O)(=O)c1ccccc1 | -0.34% (inactive)
15 | Cn1nccc1C(=O)Oc1ccc(/C=N/NC(=O)c2ccccc2O)cc1 | -6.68% (inactive)
16 | Cc1nnc(Cl)c2nn(-c3ccccc3)c(C)c12 | -0.17% (inactive)
17 | CC(C)(C)OC(=O)NCCCCCc1nnc(SCc2cccc(F)c2)o1 | 75% (inactive)
18 | CC(C)(C)OC(=O)NCCCCCc1nnc(SCc2ccc(F)cc2)o1 | 60.9% (inactive)
19 | Cc1ccc(CSc2nnc(CCNC(=O)OC(C)(C)C)o2)cc1 | 7.99% (inactive)
20 | Cc1cccc(CSc2nnc(CCNC(=O)OC(C)(C)C)o2)c1 | 15% (inactive)
21 | O=S(=O)(NC1CCCc2ccccc21)c1cnc[nH]1 (stereo not drawn) | 1.01% (inactive)
22 | O=C(COC(=O)c1cccs1)c1ccc2ccccc2c1 | 7% (inactive)
23 | Nc1ccccc1C(=O)OCC(=O)c1ccc2c(c1)OCCO2 | -1.04% (inactive)
24 | Nc1nc(N)c(N=Nc2ccc(SCC(=O)O)cc2)c(=O)[nH]1 | -4.15% (inactive)
25 | CN(C)S(=O)(=O)N(CC(=O)NCCSCc1ccccc1)c1ccccc1 | 22.6% (inactive)

Row | Structure (SMILES) | inhibition
26 | Cc1ccc(CN2CCN(Cc3ccncc3)CC2CCO)o1 (stereo not drawn) | -0.74% (inactive)
27 | CCN(CC)CCOC(=O)c1ccc([N+](=O)[O-])cc1 | 1.65% (inactive)
28 | O=C1c2ccccc2C(=O)N1c1ccc(Cl)cc1 | -5.9% (inactive)
29 | Cc1ccc(N2C(=O)C3C(c4ccccc4)(C2=O)C3(c2ccccc2)c2ccccc2)cc1 (stereo not drawn) | 7.89% (inactive)
30 | Cc1cccc(N2C(=O)c3cccc4c(N5CCCCC5)c([N+](=O)[O-])cc(c34)C2=O)c1C | 9.67% (inactive)
31 | CCc1ccccc1N1C(=O)c2cccc3c(N4CCOCC4)c([N+](=O)[O-])cc(c23)C1=O | 7.95% (inactive)
32 | COCCNS(=O)(=O)c1cc(-c2nn(C)c(=O)c3ccccc23)ccc1C | -0.86% (inactive)
33 | Cc1sc2nc(COC(=O)c3cccc(OC(F)F)c3)[nH]c(=O)c2c1C | 11.1% (inactive)
34 | Cc1ccc(NC(=O)COC(=O)c2ccc([N+](=O)[O-])s2)c(C)c1 | 9.26% (inactive)
35 | COc1ccccc1NC(=O)C(=O)N/N=C/c1ccc([N+](=O)[O-])s1 | 4.5% (inactive)
36 | Cc1ccccc1NC(=O)/C=C/c1cccs1 | -3.01% (inactive)
37 | Cc1cc([N+](=O)[O-])ccc1NC(=O)/C=C/c1cccs1 | -0.49% (inactive)
38 | CCNc1nc(NCC)nc(SCCOc2ccc(C)cc2)n1 | 15.1% (inactive)
39 | COc1ccc(S(=O)(=O)NCC2CCCN(C(=O)c3ccco3)C2)cc1 (stereo not drawn) | -5.58% (inactive)
40 | Cc1cc(CNC(=O)CC2C(=O)NCCN2CC(c2ccccc2)c2ccccc2)on1 (stereo not drawn) | 1.54% (inactive)
41 | Cn1ncc2c(Nc3ccccc3Cl)nc(Nc3ccccc3Cl)nc21 | 29.2% (inactive)
42 | Cn1ncc2c(Nc3ccc(O)cc3)nc(Cl)nc21 | -3.66% (inactive)
43 | COc1ccc(-n2c(SCC(=O)O)nc3sc4c(c3c2=O)CCC4)cc1 | -7.18% (inactive)
44 | CCCn1c(Nc2ccc(Cl)cc2)nc2ccccc21 | 3.28% (inactive)
45 | Cc1nc2ccccc2n1Cc1n[nH]c(=S)n1-c1ccc(Cl)cc1 | -9.13% (inactive)
46 | NS(=O)(=O)c1ccc(N=Nc2c(-c3ccccc3)[nH]n(-c3nc(-c4ccccc4)cs3)c2=O)cc1 | 15.4% (inactive)
47 | CCc1c(C)[nH]n(-c2nc(-c3ccccc3)cs2)c1=O | 5.2% (inactive)
48 | CC(C)[C@H](NC(=O)NCc1ccc(F)cc1)C(=O)O | -4.85% (inactive)
49 | COc1ccc(C(NC(=O)c2ccc(F)cc2)c2ccccc2)cc1 (stereo not drawn) | -2.49% (inactive)
50 | COc1ccc(-c2noc(CCCC(=O)Nc3cccnc3)n2)cc1OC | -1.27% (inactive)

Row | Structure (SMILES) | inhibition
51 | COc1ccc(CNc2ccc3c(c2)CCC3)cc1OC | 45.5% (inactive)
52 | CCOc1cc(CNc2ccc3c(c2)CCC3)ccc1OC | 46.6% (inactive)
53 | CC(NC(=O)c1ccc(OC2CCN(S(=O)(=O)N(C)C)CC2)cc1)C1CC1 (stereo not drawn) | -9.26% (inactive)
54 | CC(=O)c1ccc(N(C(=O)Cn2nnc3ccccc32)C(C(=O)NC2CCCCC2)c2cn(C)nc2C)cc1 (stereo not drawn) | -5.66% (inactive)
55 | Clc1ncnc2scc(-c3ccccc3)c12 | -11.5% (inactive)
56 | Clc1nc(-c2cccnc2)nc2scc(-c3ccccc3)c12 | 8.19% (inactive)
57 | Nc1ccc(C(=O)OCc2nc3ccccc3s2)cc1 | -2.83% (inactive)
58 | O=C(COC(=O)c1ccc(Br)o1)Nc1nc2ccccc2s1 | -3.5% (inactive)
59 | O=C(OCc1nc2ccccc2s1)c1ccccc1O | 16.7% (inactive)
60 | O=C(COC(=O)c1ccco1)Nc1nc2ccccc2s1 | -0.64% (inactive)
61 | CC(OC(=O)C(NC(=O)c1ccco1)C(C)C)C(=O)Nc1ncc(Cl)cc1Cl (stereo not drawn) | -14.4% (inactive)
62 | Cc1c(N=Cc2nc3ccccc3n2C)c(=O)n(-c2ccccc2)n1C | -8.83% (inactive)
63 | CCN(CC)Cc1cc(C(=O)O)c(C)o1 | -8.95% (inactive)
64 | Cc1ccc(C2(C)NC(=O)N(Cc3c(C)noc3C)C2=O)cc1 (stereo not drawn) | -0.8% (inactive)
65 | O=C(Nc1ccc([N+](=O)[O-])cn1)C1CC1 | 5.22% (inactive)
66 | O=C(NCc1cccc(Cl)c1)c1ccco1 | 0.19% (inactive)
67 | CN1c2ccc([N+](=O)[O-])cc2CC2(C(=O)NC(=O)N(c3ccccc3)C2=O)C1c1ccccc1 (stereo not drawn) | 76.5% (inactive)
68 | CC1CN2c3ccc([N+](=O)[O-])cc3CC3(C(=O)N(C)C(=O)N(C)C3=O)C2C(C)O1 (stereo not drawn) | -12.5% (inactive)
69 | CN1c2ccc([N+](=O)[O-])cc2CC2(C(=O)NC(=O)NC2=O)C1c1ccccc1 (stereo not drawn) | 0.68% (inactive)
70 | CN1C(=O)N(C)C(=O)C2(Cc3cc([N+](=O)[O-])ccc3N(C)C2c2ccccc2)C1=O (stereo not drawn) | -13.2% (inactive)
71 | COc1ccc2nc(C)cc(Sc3nc4ccccc4s3)c2c1 | 0.98% (inactive)
72 | COc1ccc(Cl)cc1N1C(=O)C2CCCN2C1c1sccc1C (stereo not drawn) | -9.7% (inactive)
73 | CCCCC(Sc1nc(N)c(NC(=O)c2ccc(OC)cc2)c(=O)[nH]1)C(=O)O (stereo not drawn) | -2.8% (inactive)
74 | Cc1ccc(OCC(=O)Nc2ccc(S(=O)(=O)Nc3ccccn3)cc2)c(C)c1 | -1.52% (inactive)
75 | COc1ccc(/C=N/NC(=O)C(C)Sc2ccccn2)cc1[N+](=O)[O-] (stereo not drawn) | -3.03% (inactive)

Row | Structure (SMILES) | inhibition
76 | CCOc1cccc(CN2CCCC(CCC(=O)NCc3ccccc3F)C2)c1O (stereo not drawn) | -1.53% (inactive)
77 | CC1CCc2c(sc3nc(CSc4nnnn4C)[nH]c(=O)c23)C1 (stereo not drawn) | 42.6% (inactive)
78 | CCCCNC(=O)Nc1cnn(CC)c1C(N)=O | -2.68% (inactive)
79 | O=C1O/C(=C/c2ccccc2)c2ccccc21 | 2.2% (inactive)
80 | O=C1O/C(=C\c2ccccc2)c2ccccc21 | 1.65% (inactive)
81 | Nc1nnc(SCC(=O)N2CCN(c3ccccc3)CC2)n1-c1ccccc1 | -16.5% (inactive)
82 | Cc1[nH]nc2c1C(=O)CCC2 | -7.75% (inactive)
83 | CC(C)(C)c1csc(Sc2ncccc2[N+](=O)[O-])n1 | 7.08% (inactive)
84 | CC(C)(C)n1cnnc1Sc1ncccc1[N+](=O)[O-] | -0.66% (inactive)
85 | O=c1ccnc(Sc2ncccc2[N+](=O)[O-])[nH]1 | 7.87% (inactive)
86 | Nc1nnc(Sc2ccc(Cl)cc2[N+](=O)[O-])s1 | 6.61% (inactive)
87 | Cc1ccc(N/C=C(\C#N)S(=O)(=O)c2ccccc2)cc1 | 1.01% (inactive)
88 | CC(=O)c1cc(-c2ccc(F)cc2)n(CCC(=O)Nc2cc(C)[nH]n2)c1C | 5.45% (inactive)
89 | Cn1c(N)c(-c2nc3cccnc3n2C)sc1=S | 2.49% (inactive)
90 | O=C(Nc1nc2ccccc2[nH]1)c1cccs1 | 56.3% (inactive)
91 | Cc1cc(NC(=O)c2cccs2)n(-c2nc3ccccc3[nH]2)n1 | 94.8% (inactive)
92 | Cc1cc(NC(=O)c2ccccc2)n(-c2ccccc2)n1 | -5.06% (inactive)
93 | COc1cccc(OC)c1C(=O)Nc1cc(C)nn1-c1nc2ccccc2[nH]1 | 53.2% (inactive)
94 | COc1ccc(C(=O)Nc2cc(C)nn2-c2nc3ccccc3[nH]2)c(OC)c1 | 57.3% (inactive)
95 | Cc1cc(NC(=O)c2ccccc2F)n(-c2nc3ccccc3[nH]2)n1 | 55.8% (inactive)
96 | Cc1cc(NC(=O)c2ccc(C)s2)n(-c2nc3ccccc3[nH]2)n1 | 83.6% (inactive)
97 | CC(=O)Nc1nc2ccccc2[nH]1 | -9.36% (inactive)
98 | OCC1(Cc2ccccc2)CCN(Cc2ccc(C(F)(F)F)cc2)CC1 | 10.2% (inactive)
